Screens as filed in PubChem BioAssay.
Only a selection was taken, and hits are over-represented in it overall.
TDP1 inh – inhibitors of human tyrosyl-DNA phosphodiesterase TDP1; Q9NUW8; 350,000 compounds, 0.28% hits; AID 485290; Potency, µM (doses to about 130 µM), for the others: at the highest dose activity change, negative = inhibition, usual class: inhibitors; recombinant TDP1, AlphaScreen DNA substrate cleavage; further: nearly all actives have a fitted effect of over 40% in size
Target sequence (Q9NUW8 whole entry, looked up): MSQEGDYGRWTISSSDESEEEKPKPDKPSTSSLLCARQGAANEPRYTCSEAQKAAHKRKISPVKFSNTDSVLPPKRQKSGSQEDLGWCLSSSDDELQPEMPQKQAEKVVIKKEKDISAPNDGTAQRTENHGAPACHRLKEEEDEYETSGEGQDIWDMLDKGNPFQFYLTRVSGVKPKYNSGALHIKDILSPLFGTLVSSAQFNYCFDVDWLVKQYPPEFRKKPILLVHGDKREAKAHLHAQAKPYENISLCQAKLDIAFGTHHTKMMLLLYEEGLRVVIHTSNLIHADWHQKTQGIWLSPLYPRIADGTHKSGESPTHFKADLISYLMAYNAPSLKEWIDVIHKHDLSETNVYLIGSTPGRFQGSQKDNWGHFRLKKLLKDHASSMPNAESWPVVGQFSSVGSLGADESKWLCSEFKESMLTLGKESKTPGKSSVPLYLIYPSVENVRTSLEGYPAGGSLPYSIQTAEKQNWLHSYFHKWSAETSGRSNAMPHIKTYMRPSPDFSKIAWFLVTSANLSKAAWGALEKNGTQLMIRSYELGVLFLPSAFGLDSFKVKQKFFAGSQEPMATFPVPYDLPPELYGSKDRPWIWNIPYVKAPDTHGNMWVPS
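E. coli-derived human Tdp1, 1 nM final. Cpd preinc 15 min RT; substrate 15 nM final, 5 min RT; AS bead mix 10 ug/ml final, 10 min RT. Signal loss = tyrosine-FITC cleavage. No-enzyme wells = max signal.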
L3MBTL1 inh – blocks human L3MBTL1; Q9Y468; 230,000 compounds, 0.66% hits; AID 485360; AlphaScreen L3MBTL1–H3K9me1 peptide binding; Potency, µM (titrated, usually from 57.1 µM), inactives show at the highest dose activity, negative = inhibition, hits mostly inhibitors; further: nearly all actives have a fitted effect of over 60% in size
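First, the protein-peptide complex forms for 30 min at room temperature (L3MBTL1 50 nM, biotinylated H3K9me1 peptide 75 nM). Next, compounds are pin-transferred and incubated 30 min. Finally, AlphaScreen beads are added and read after 30 min.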
RECQ1 inh – RECQ1 (human) helicase inhibition. P46063. RECQ1 DNA unwinding, red fluorescence kinetic read. Potency, µM (highest dose often 57.3 µM), inactives show at the top dose activity, negative = inhibition, hits mostly inhibitors. 240,000 compounds, 0.54% hits;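 further: plate controls were vehicle for no effect and no enzyme for full effect; nearly all actives have a fitted effect of over 30% in size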
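50 nM RECQ1T1 preincubated 15 min with compound in Tris pH 8.0 buffer with MgCl2, DTT, Tween-20 and 2.5 ug/ml poly(dI-dC); started with 200 nM TAMRA/BHQ-2 forked duplex and 2 mM ATP. Unwinding read as fluorescence (525/598 nm), two reads 2 h apart.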
JMJD2E inh – JMJD2E (human) inhibition | B2RXH2 | JMJD2E catalytic domain, FDH-coupled NADH fluorescence (FDH is formaldehyde dehydrogenase) | Potency, µM (top dose mostly 57.1 µM), for the others: at the top dose activity change, negative = inhibition, hits mostly inhibitors | 230,000 compounds, 1.6% hits; active means well fitted inhibition curve with a large enough effect, not every such curve was filed as active; inconclusive means small, poorly fitted or top-dose-only effect, or another doubt; inactive means no such curve, though single readings can be large or run the other way;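 further: 0% = wells with enzyme and -100% = buffer wells without enzyme; nearly all actives have a fitted effect of over 50% in size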
APE1 inh-1 – APE1 (human) endonuclease inhibition; P27695; recombinant APE1, TAMRA/BHQ-2 abasic DNA cleavage fluorescence; Potency, µM (titrated, usually from 65.8 µM), inactives show at the top dose activity change, negative = inhibition, usual class: inhibitors; 350,000 compounds, 0.35% hits; AID 2517;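 further: plate controls were vehicle for no effect and reference inhibitor for full effect; nearly all actives have a fitted effect of over 55% in size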
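0.75 nM APE1 + cpd, 15 min RT; start w/ 50 nM TAMRA/BHQ-2 THF-abasic dsDNA; kinetic fluor 525/598 nm ×3 reads @60 s; Δ(read3−read1); normalized to DMSO and NSC13755 control wells.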
BLM helicase inh – Bloom syndrome helicase (human) inhibition; P54132; recombinant BLM DNA unwinding, fluorescence dequenching; Potency, µM (top dose mostly 56.1 µM), for the others: at the highest dose activity change, negative = inhibition, usual class: inhibitors; 350,000 compounds, 0.2% hits; AID 2528;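 further: plate controls were vehicle for no effect and no enzyme for full effect; nearly all actives have a fitted effect of over 35% in size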
DNA dye displace – displaces fluorescent dye from DNA, flagging APE1 artifacts; shares compounds with APE1 inh-1; DNA fluorescent dye displacement counterscreen, fluorescence; Potency, µM (doses to about 28.5 µM), for the others: at the top dose activity change, negative = inhibition, most hits filed as inhibitors; 480 compounds, 7% hits;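 further: loss of thiazole orange fluorescence as the dye is displaced from duplex DNA; 0% = ThO with dsDNA and no compound and -100% = ThO without dsDNA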
EndoIV counter – counter-screen for APE1 inhibitors: inhibitors of E. coli endonuclease IV; E. coli Endo IV, fluorogenic AP-site DNA cleavage; AID 2565; shares compounds with APE1 inh-1; Potency, µM (doses to about 27.1 µM), inactives show at the highest dose activity change, negative = inhibition, most hits filed as inhibitors; 560 compounds, 4% hits;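 further: plate controls were uninhibited enzyme wells for no effect and no enzyme buffer wells for full effect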
APE1 inh-2 – APE1 (human) endonuclease inhibition, confirmation | Potency, µM (titrated, usually from 57.1 µM), inactives show top-dose activity change, negative = inhibition, most hits filed as inhibitors | 750 compounds, 44% hits | shares compounds with APE1 inh-1 | purified APE1, fluorogenic abasic-site DNA cleavage; further: nearly all actives have a fitted effect of over 30% in size
APE1 FP – APE1 (human) DNA binding inhibition, fluorescence polarization | shares compounds with APE1 inh-1 | APE1 binding to TAMRA-labelled double-stranded DNA, fluorescence polarization displacement | Potency, µM (doses to about 28.5 µM), for inactives: at the highest dose activity, negative = inhibition, actives largely listed as inhibitors | 480 compounds, 7% hits
An asterisk follows results filed as active; [ ] = remark or other dose. Unless noted, the call rests on the fitted dose curve; in most records, active means well fitted curve in the direction sought with a large enough effect; inconclusive means small, poorly fitted or top-dose-only effect, or another doubt; inactive means no such curve, though single readings can be large; an effect the other way counts as inactive or inconclusive. Unless noted, on the % scale 0 is the no-effect control and ±100 the full control effect; potency means the concentration at half of the fitted maximal effect.

Cc1ccc(C)n1-c1ccc(N(C)C)cc1 was read as TDP1 inh 11%, RECQ1 inh -23%, JMJD2E inh 16µM*, APE1 inh-1 12% and BLM helicase inh 4%.
`Cc1c(Cl)cccc1NS(=O)(=O)c1cc2c(cc1Cl)CCC(=O)N2` gave TDP1 inh 1%.
For CN(Cc1ccccc1)C(=O)c1cc(-c2cccc(Cl)c2)on1 the results were TDP1 inh -8% and BLM helicase inh -7%.
For O=C(Nc1ccc(N2CCOCC2)cc1)c1ccc2nc(-c3ccco3)c(-c3ccco3)nc2c1 the results were TDP1 inh 6%, L3MBTL1 inh -7%, RECQ1 inh -8%, JMJD2E inh 4%, APE1 inh-1 -6% and BLM helicase inh -10%.
Nc1nonc1-c1nc2ccccc2n1CC(=O)N/N=C/c1ccc(-c2cccc(C(=O)O)c2)o1 was read as TDP1 inh 14µM*, L3MBTL1 inh inconclusive, RECQ1 inh -21%, JMJD2E inh inconclusive, APE1 inh-1 inconclusive, BLM helicase inh inconclusive, DNA dye displace -4%, EndoIV counter -2%, APE1 inh-2 13µM* and APE1 FP -4%.
`COc1ccc2nc(C)cc(SCC(=O)N/N=C/c3ccc(O)c(O)c3)c2c1` gave TDP1 inh 8%, L3MBTL1 inh -10%, RECQ1 inh inconclusive, JMJD2E inh 5µM*, APE1 inh-1 inconclusive, BLM helicase inh -13%, DNA dye displace inconclusive, EndoIV counter 115%, APE1 inh-2 7.9µM* and APE1 FP 3%.
For N#Cc1nc(-c2ccc(OCc3ccccc3)cc2)oc1NCCCn1ccnc1 the results were TDP1 inh 13%, L3MBTL1 inh inconclusive, RECQ1 inh -15%, JMJD2E inh inconclusive, APE1 inh-1 2% and BLM helicase inh -13%.
`Cc1ccc2nc(CSc3nnc(-c4ccco4)o3)cc(=O)n2c1` gave TDP1 inh 18µM*, L3MBTL1 inh -19%, RECQ1 inh inconclusive, JMJD2E inh inconclusive, APE1 inh-1 22µM*, BLM helicase inh inconclusive, DNA dye displace -7%, EndoIV counter 4%, APE1 inh-2 -22% and APE1 FP -4%.
For CCOC(=O)C1=C(c2ccccc2)N=c2s/c(=C\c3cc(OC)c(OC)c(OC)c3)c(=O)n2C1c1cccs1 (stereo not given) the results were TDP1 inh -8%, L3MBTL1 inh -13%, RECQ1 inh -3%, JMJD2E inh 6%, APE1 inh-1 -4% and BLM helicase inh -1%.
`CN1CCN(c2ncc3c(n2)CCN(Cc2ccccc2Cl)C3)CC1` gave TDP1 inh -1% and BLM helicase inh -2%.
`O=c1cc(CCl)nc2sc3ccccc3n12` gave TDP1 inh 50µM*, L3MBTL1 inh inconclusive, RECQ1 inh -16%, JMJD2E inh -2%, APE1 inh-1 inconclusive, BLM helicase inh -11% and APE1 inh-2 inconclusive.
CC(C)c1cc(C(=O)Nc2sc3c(c2C#N)CCC3)no1 was read as TDP1 inh 7%, L3MBTL1 inh 5%, RECQ1 inh inactive, JMJD2E inh 0%, APE1 inh-1 -5% and BLM helicase inh -4%.
Screening Cc1ccc(-n2ncc(C(=O)NCc3ccccn3)c2C2CCN(C(=O)OC(C)(C)C)CC2)cc1C returned TDP1 inh 3% and BLM helicase inh -2%.
`Cc1nc2sc(C(N)=O)c(N)c2c(-c2ccc(Br)cc2)c1C(=O)Nc1ccc(Cl)cc1` gave TDP1 inh -9% and BLM helicase inh -17%.
For COc1cccc2oc3ccc(C#Cc4ccccn4)cc3c(=O)c12 the results were L3MBTL1 inh -6%, APE1 inh-1 40% and BLM helicase inh 0%.
Screening COc1ccc(-c2nn(C)c3sc(C(=O)NCc4ccco4)cc23)cc1OC returned TDP1 inh 7%, RECQ1 inh -18%, JMJD2E inh inconclusive, APE1 inh-1 5% and BLM helicase inh 0%.
O=C(CSc1nnc(-c2cccc([S+](=O)([O-])N3CCCC3)c2)n1-c1ccccc1)Nc1cccc(F)c1 was read as APE1 inh-1 40%.
CCOC(=O)C1=C(O)/C(=C/c2ccc(CNC(=O)C(=O)Nc3ccc(C)cc3)o2)N=C1C was read as TDP1 inh -1%, RECQ1 inh -11%, JMJD2E inh -15%, APE1 inh-1 1% and BLM helicase inh inconclusive.
Screening O=c1c(O)cc(C2Oc3cc(O)cc(O)c3CC2O)cc2c(C3Oc4cc(O)cc(O)c4CC3O)cc(O)c(O)c12 (stereo not given) returned RECQ1 inh 3.2µM*, JMJD2E inh 25µM*, APE1 inh-1 0.5µM*, BLM helicase inh 28µM*, EndoIV counter inconclusive and APE1 inh-2 2.5µM*.
Screening COc1ccc(/C=C/C(=O)NC(=S)Nc2ccc(C(=O)O)cc2)cc1 returned TDP1 inh 89µM*, L3MBTL1 inh 6%, RECQ1 inh 1%, JMJD2E inh inconclusive, APE1 inh-1 -12%, BLM helicase inh -18% and APE1 inh-2 -13%.
Screening COc1ccc(OCc2cc(C(=O)O)c(C)o2)cc1 returned TDP1 inh 14µM*, L3MBTL1 inh inconclusive, RECQ1 inh 13%, JMJD2E inh 2%, APE1 inh-1 25µM*, BLM helicase inh 5% and APE1 inh-2 40µM*.
